Drawing on PubChem BioAssay (NCI), this text covers growth for nine molecules.

Holding throughout (experiment): NCI-60 one-dose screen, 48 h (100 = growth as untreated, 0 = no growth, -100 = all killed)
Assay [1] has as its system HCT-15 colon. The following applies: 10 µM unless noted.
Assay [2] concerns HT29 colon. The note with it: 10 µM unless noted.
Assay [3] concerns SNB-75 CNS. The note with it: 10 µM unless noted.
In assay [4] the test system is SNB-19 CNS. The following applies: 10 µM unless noted.
Assay [5] concerns U251 CNS. The note with it: 10 µM unless noted.
The subject of assay [6] is PC-3 prostate. The note with it: 10 µM unless noted.
The subject of assay [7] is SK-MEL-5 melanoma. The following applies: 10 µM unless noted.
Assay [8] concerns UACC-62 melanoma. The note with it: 10 µM unless noted.
Assay [9] has as its system LOX IMVI melanoma. The following applies: 10 µM.
Assay [10] relates to SK-MEL-2 melanoma. The following applies: 10 µM unless noted.
Assay [11] concerns EKVX NSCLC. The following applies: 10 µM unless noted.
The subject of assay [12] is SN12C renal. The note with it: 10 µM unless noted.
Assay [13] has as its system UO-31 renal. The note with it: 10 µM unless noted.
The subject of assay [14] is ACHN renal. The following applies: 10 µM unless noted.
Assay [15] concerns CAKI-1 renal. The following applies: 10 µM unless noted.
In assay [16] the test system is A498 renal. The note with it: 10 µM unless noted.
Assay [17] relates to CCRF-CEM leukemia. The following applies: 10 µM unless noted.
Assay [18] relates to MOLT-4 leukemia. The note with it: 10 µM unless noted.
Assay [19] deals with SK-MEL-28 melanoma. The following applies: 10 µM unless noted.
Assay [20] concerns TK-10 renal. The following applies: 10 µM unless noted.

About 83,000 compounds went through this panel and 20% of them were active in at least one assay; those are over-represented in the sample as a whole.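 Method: cells in 96-well plates; compound added at one concentration; 48 h incubation; percent growth measured; values under 10 scored active.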 Unmarked numbers belong to inactive results. Activity calls are given as the source filed them.

For the molecule `C/C=C/c1cc2c(c(=O)o1)C(=O)[C@@H](O)[C@H](C)O2`, the growth in assay [1] is -25.4% (active); in assay [2], 13%; in assay [3], -23.4% (active); in assay [4] it was 94.9%; in assay [5], 40.4%; in assay [6], 11.3%. Further, the growth in [7] was 95.2%; in assay [8], 80.5%; in assay [9], 25.2%; in assay [10] it was 72.9%; in [11], 95%; in assay [12] it was 97.6%. Besides, the growth was 0.0978% (active) in assay [13]; 26.3% in assay [14]; 43.3% in assay [15]; 125% in assay [16]; -17.5% (active) in [17]; 43.6% in assay [18].
`CC1=CC(=NC(=O)CBr)C=C/C1=N\S(=O)(=O)c1ccccc1`: the growth in [1] is 36.6%; in assay [2] it was 39.9%; in [3], 67.6%; in assay [4], 98.2%; in assay [5] it was 67.3%; in [6] it was 77.5%. For the same molecule, the growth is 57.1% in assay [7]; 66.7% in assay [8]; 9.2% (active) in assay [9]; 73.1% in [19]; 14.1% in assay [12]; 73.1% in [13]. Also, the growth in assay [20] was 79.2%; in [14], 46.9%; in assay [16] it was 97.2%; in assay [17] it was 12.2%; in assay [18] it was 43.7%.
For the molecule `CC(C)(C)c1ccc(CCO)cc1`, the growth in [1] is 109%; in assay [2], 110%; in assay [3] it was 96.7%; in assay [4], 95.7%; in [5] it was 103%; in assay [6] it was 99.8%. The growth in [7] is 95.6%; in [8] it was 89.5%; in assay [9], 99.5%; in assay [19], 121%; in assay [12], 91.8%; in [13], 78.8%. Further, the growth in [20] is 93.7%; in [14] it was 107%; in assay [16], 118%; in assay [17] it was 87.2%; in assay [18] it was 99.1%.
As for `Cc1cc(C)c([I+]c2c(C)cc(C)cc2C)c(C)c1`, the growth in [1] is 25.7%; in assay [2] it was -10.5% (active); in [3], -60% (active); in assay [4] it was -78.3% (active); in assay [5] it was -88.7% (active); in assay [6], -16.7% (active). Further, the growth in assay [7] is -96.8% (active); in assay [8], -92.6% (active); in assay [19], -61.4% (active); in assay [10], -44.1% (active); in [11] it was 4.01% (active); in [12], -66.2% (active). The growth in assay [13] was -20.4% (active); in assay [14] it was -16.1% (active); in [15], 29.2%; in assay [16], 45%; in [17], -29.5% (active); in [18], -41.1% (active).
For the molecule `O=C(NNc1ccccc1)OCc1ccccc1`, the growth was 73% in [1]; 97.7% in [2]; 114% in [3]; 97.5% in [4]; 80.4% in [5]; 54.1% in assay [6]. Further, the growth is 101% in assay [7]; 28.1% in [8]; 105% in assay [19]; 86.1% in assay [10]; 84.9% in [12]; 56.8% in [13]. The growth is 90% in assay [20]; 50.2% in [14]; 28.3% in [15]; 86.1% in assay [16]; 22% in [17]; 26.9% in assay [18].
Regarding `Oc1ccccc1N=Cc1ccccc1`, the growth in assay [1] was 58.5%; in [2], 102%; in assay [3], 132%; in assay [4] it was 93.7%; in assay [5], 89.9%; in [6] it was 36.5%. For the same molecule, the growth in assay [7] is 65.2%; in assay [8], 98.8%; in [9] it was 54.7%; in assay [19] it was 119%; in assay [12], 81.7%; in [13] it was 67.4%. For the same molecule, the growth in [20] was 122%; in [14], 85.1%; in assay [15] it was 97.7%; in assay [16], 97.7%; in assay [17], 86.6%; in assay [18], 81.2%.
On to `O=C1C=CC(=O)N1C1CCCCCCCCCCC1`, for which the growth in assay [1] was 88.6%; in [2], 45.2%; in assay [3], 79.4%; in assay [4], 97.1%; in assay [5], 91.6%; in [6] it was 86.9%. For the same molecule, the growth was 92.9% in assay [7]; 88.8% in assay [8]; 91% in [19]; 84.2% in [10]; 82.9% in assay [12]; 60.4% in assay [13]. Also, the growth is 71.5% in assay [20]; 50.1% in [14]; 43.5% in [15]; 113% in [16]; -11% (active) in [17]; 6.51% (active) in [18].
As to `O=C(OC12CC3CC(CC(C3)C1)C2)c1ccc(NCc2cc(O)ccc2O)cc1`, the growth in assay [1] is -41.9% (active); in assay [2] it was -19% (active); in [3], -39.5% (active); in assay [4], 5.17% (active); in [5], -64.5% (active); in [6] it was -16.5% (active). Moreover, the growth in assay [7] was -95.9% (active); in assay [8] it was -73.4% (active); in [9], -68.7% (active); in assay [10], -19.9% (active); in [11], -67.9% (active); in assay [12] it was -3.25% (active). For the same molecule, the growth in assay [13] is -100% (active); in assay [20], -95.9% (active); in [14] it was -89.7% (active); in assay [15], -92.5% (active); in assay [17] it was -23.7% (active); in assay [18], -19.5% (active).
As for `COc1ccc(/C=C2/C(=O)ON=C2C)cc1`, the growth is 112% in assay [1]; 99.2% in assay [2]; 106% in assay [3]; 106% in assay [4]; 98.6% in assay [5]; 97.6% in assay [6]. Also, the growth is 103% in [7]; 90.3% in assay [8]; 99.4% in assay [9]; 106% in [19]; 95.6% in [12]; 99% in [13]. Further, the growth in assay [20] was 96.5%; in assay [14] it was 118%; in assay [15], 102%; in assay [16] it was 100%; in assay [17], 105%; in [18], 107%.
